S2 tox: Viability Counterscreen for Primary qHTS for Inhibitors of ATXN expression; hit rate 0.49% among 400,000; S2 cells (HEK-293 line with an ATXN2-luciferase reporter) viability, CellTiter-Fluor protease fluorescence, 24 h; Potency, µM (highest dose often 56.7 µM), actives largely listed as cytotoxic; further: nearly all actives have a fitted effect of over 40% in size
ATXN2 expr inh: Primary qHTS for Inhibitors of ATXN expression | HEK-293 ATXN2-luciferase reporter, luminescence, 24 h | Potency, µM (doses to about 57 µM), most hits filed as inhibitors | hit rate 0.72% among 360,000; further: nearly all actives have a fitted effect of over 55% in size
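ATXN2-luciferase reporter cells (luciferase flanked by upstream and downstream ATXN2 gene portions) were treated 24 h at 37 °C with compounds at up to 57 uM. SteadyGlo luminescence gave expression; GF-AFC fluorescence gave viability.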
HepG2 tox: qHTS for Inhibitors of TGF-b: Cytotox Counterscreen; Potency, µM (series often up to 46.1 µM), most hits filed as cytotoxic; HepG2 CAGA-GFP viability, ATP luminescence, 18 h; hit rate 0.76% among 410,000
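CellTiter-Glo luminescence gave cytotoxicity after 18 hours at 37 degrees C. The cells were HepG2 CAGA-GFP in 1% FBS DMEM, stimulated with 500 pg/mL TGF-beta after compound addition. %Activity was normalised to no-cell wells (complete cell-killing) and DMSO (no toxicity), and curves were fitted and classified.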
12-LOX inh: Primary qHTS assay for inhibitors of human arachidonate 12S-lipoxygenase (ALOX12): Round 2 | hit rate 1.1% among 580,000 | purified 12hLO, xylenol orange hydroperoxide absorbance | AID 1671190, 2021 | Potency, µM (series often up to 108 µM), hits mostly inhibitors
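Hydroperoxide product was detected by ferrous iron/xylenol orange as the 573 to 405 nm absorbance ratio. Arachidonic acid at 40 uM (final) was turned over for 30 min at room temperature by 150 nM human 12hLO, pH 7.0 Hepes buffer, after 15 min compound preincubation.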
TGFb inhibitor: qHTS for Inhibitors of TGF-b | HepG2 CAGA-GFP TGF-b/SMAD3 reporter, GFP fluorescence, 18 h; TGF-beta stimulated, 500 pg/mL final | Potency, µM (top dose mostly 46.1 µM), actives largely listed as inhibitors | hit rate 1.2% among 410,000 | AID 588855, 2011; further: nearly all actives have a fitted effect of over 65% in size
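Cell-based qHTS in HEPG2 carrying a CAGA-GFP Smad reporter; compounds added before 500 pg/mL final TGF-beta, 18 h incubation at 37 degrees C, GFP fluorescence quantified per cell by imaging cytometry.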
Each line names hits and unclear results; the compound was inactive in the other large screens. Most compounds without a hit are left out; they make up all but 2.7% or so of the library. The call rests on the fitted dose curve; in most records, active means well fitted curve in the direction sought with a large enough effect; inconclusive means small, poorly fitted or top-dose-only effect, or another doubt; inactive means no such curve, though single readings can be large; an effect the other way counts as inactive or inconclusive.

Cc1cc(C)cc(NS(=O)(=O)c2ccc3c(c2)CCCN3C(=O)C2CCC2)c1	S2 tox 25µM, ATXN2 expr inh inconclusive, TGFb inhibitor inconclusive
COc1ccc(OC)c2c(C)ccnc12	HepG2 tox 13µM, TGFb inhibitor 7.9µM (no result: S2 tox, ATXN2 expr inh, 12-LOX inh)
CC(C)(C)C1CCC(=NNc2ccc(S(N)(=O)=O)cc2[N+](=O)[O-])CC1 (stereo not given)	HepG2 tox 11.2µM, TGFb inhibitor inconclusive
Cc1[nH]c(-c2ccc(F)cc2)cc1C(=O)N1CCN(c2cccc(Cl)c2)CC1	S2 tox inconclusive, ATXN2 expr inh inconclusive, TGFb inhibitor 25µM
CCc1ccc(/C=C2\SC(=S)N(CCCC(=O)Nc3ccccn3)C2=O)cc1	S2 tox inconclusive, ATXN2 expr inh 4.5µM, TGFb inhibitor inconclusive
Cn1c(=O)oc2cc(S(=O)(=O)Nc3ccc(F)cc3)ccc21	HepG2 tox 4µM
CC(C)Oc1cccc(C(=O)NC(=S)Nc2ccccc2)c1	12-LOX inh 22.4µM
CC(C)Oc1ccc(CN2CCC(CO)(Cc3ccccc3Cl)CC2)cc1CO	none (no result: S2 tox, ATXN2 expr inh, HepG2 tox, TGFb inhibitor)
O=C(NCCCN1CCc2ccccc2C1)C1CCCCC(=O)N1Cc1ccccc1 (stereo not given)	none (no result: S2 tox, ATXN2 expr inh, HepG2 tox, TGFb inhibitor)
CC1=C(C(=O)OC2CCCCCCC2)C(c2cc3c(cc2Br)OCO3)CC(=O)N1 (stereo not given)	ATXN2 expr inh inconclusive, HepG2 tox 15.8µM, TGFb inhibitor inconclusive
CCOc1cc(C2/C(=C(/O)c3ccc(OC(C)C)cc3)C(=O)C(=O)N2CCCOC)ccc1O (stereo not given)	12-LOX inh 20µM
CC1(Cc2ccccc2C#N)C(=O)Nc2ccc(OC(F)(F)F)cc21 (stereo not given)	none
CC(C)Oc1c(I)cc(I)cc1/C=C(\C#N)c1nc2ccccc2[nH]1	none (no result: S2 tox, ATXN2 expr inh, HepG2 tox, TGFb inhibitor)
O=C(N/N=C/c1cc([N+](=O)[O-])ccc1O)c1ccc(COc2ccc3c(c2)CCC3)o1	S2 tox inconclusive, ATXN2 expr inh 7.9µM, 12-LOX inh inconclusive, TGFb inhibitor 4.5µM
O=C(NC(=S)NCC1CCCO1)c1ccccc1Br (stereo not given)	none
CCOc1ccccc1N1CCN(CC(=O)Nc2ccc(C)cc2F)CC1	none (no result: S2 tox, ATXN2 expr inh, HepG2 tox, TGFb inhibitor)
CS(=O)(=O)Nc1ccc(S(=O)(=O)N2CCCC2)cc1	none
O=C(Nc1csnn1)c1csnn1	12-LOX inh 10µM (no result: ATXN2 expr inh)
Cc1ccc(C)c(C(=O)N2CCC(c3nc4c(nnn4Cc4ccccc4)c(=O)[nH]3)CC2)c1	TGFb inhibitor 11µM
Nc1c(C(=O)NCc2ccc(F)cc2)c2nc3ccccc3nc2n1CCCN1CCOCC1	ATXN2 expr inh inconclusive, HepG2 tox 17.8µM, 12-LOX inh inconclusive, TGFb inhibitor inconclusive
Cc1ccc(OCc2n[nH]c(=S)n2N)cc1C	12-LOX inh inconclusive
Cc1cccc(OCCc2nnc(N)s2)c1C	TGFb inhibitor 20µM
COc1ccc(C(=O)Nc2cc(C)nn2-c2nc(C)cc(C)n2)cc1	none (no result: S2 tox, ATXN2 expr inh, HepG2 tox, TGFb inhibitor)
Cc1ccc(SCCN2CCC(NC(=O)OCc3ccccc3)CCC2=O)cc1 (stereo not given)	none
CC1=C(C(=O)OCc2ccc(C)cc2)C(c2ccccc2F)CC(=O)N1 (stereo not given)	TGFb inhibitor 11.2µM
COc1ccc(Nc2c(-c3cccc(OC)c3)nc3nc(C)cc(C)n23)cc1	none (no result: HepG2 tox, TGFb inhibitor)
Cc1ccc(/C=C2\SC(=S)N(CC(=O)Nc3cccnc3)C2=O)cc1	none
COc1cccc(Nc2nnc(SCC(=O)Nc3sccc3C(N)=O)s2)c1	S2 tox inconclusive (no result: ATXN2 expr inh)
COc1ccc(/C=C(/C#N)c2nc(-c3ccc(Br)cc3)cs2)cc1	none
COc1ccc(Cc2nnc(SCC(=O)Nc3ccc(F)cc3)n2C)cc1	none (no result: S2 tox, ATXN2 expr inh, HepG2 tox, TGFb inhibitor)
N#C/C(=C/c1cccc(F)c1)S(=O)(=O)c1ccc(Br)cc1	12-LOX inh 22.4µM (no result: S2 tox, ATXN2 expr inh, HepG2 tox, TGFb inhibitor)
CCN1CCCC1CNC(=O)c1cc2c(-c3ccc(Cl)cc3)nn(C)c2s1 (stereo not given)	S2 tox 14.1µM, ATXN2 expr inh 25.1µM, TGFb inhibitor inconclusive (no result: 12-LOX inh)
CC(CCc1ccccc1)NC(=O)N1CCN(S(=O)(=O)c2ccccc2C#N)CC1 (stereo not given)	none (no result: S2 tox, ATXN2 expr inh, HepG2 tox, TGFb inhibitor)
CCNC(=S)Nc1ccc2cn[nH]c2c1	none
NS(=O)(=O)c1ccc2c(c1)C(=NO)c1cc(S(N)(=O)=O)ccc1-2	none
CC(Nc1ccc(Cl)cc1)C(=O)NC(N)=O (stereo not given)	none (no result: S2 tox, ATXN2 expr inh, HepG2 tox, TGFb inhibitor)

Compound activity deposited in PubChem BioAssay by National Center for Advancing Translational Sciences (NCATS).
